Results: the supplement of paper PMC6555819

Assays:
Experiment in all cases: PBM binding z-score (relative to random genomic background probes); higher = stronger binding; sequences stand for … in GC…GCGATTGACAGCGTAGAATGAAGG
[1] = tested on: FXR:RXRa (NR concentration 270 nM, RXRa partner concentration 90 nM)
Procedure, shortened: (§1)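 Each nuclear receptor dimer, without ligand, was incubated for 1 h on custom Agilent 4×180K protein-binding microarrays. Binding was detected with antibodies against each partner (one per run), and scanned fluorescence was regression-normalized. The binding z-scores are referenced to random human genomic background probes.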

[2] = tested on: LXRa:RXRa (NR concentration 270 nM, RXRa partner concentration 90 nM)
Procedure, shortened: as §1

[3] = tested on: LXRa homodimer (NR concentration 270 nM)
Procedure, shortened: as §1

[4] = tested on: LXRb:RXRa (NR concentration 270 nM, RXRa partner concentration 90 nM)
Procedure, shortened: as §1

[5] = tested on: LXRb homodimer (NR concentration 270 nM)
Procedure, shortened: as §1

[6] = tested on: PPARa:RXRa (NR concentration 270 nM, RXRa partner concentration 90 nM)
Procedure, shortened: as §1

[7] = tested on: PPARg:RXRa (NR concentration 180 nM, RXRa partner concentration 90 nM)
Procedure, shortened: as §1

[8] = tested on: PPARg:RXRa 270nM:90nM, anti-RXR (NR concentration 270 nM, RXRa partner concentration 90 nM)
Procedure, shortened: as §1

[9] = tested on: PPARg:RXRa 30nM:10nM, anti-RXR (NR concentration 30 nM, RXRa partner concentration 10 nM)
Procedure, shortened: as §1

[10] = tested on: PPARg:RXRa 90nM:30nM, anti-RXR (NR concentration 90 nM, RXRa partner concentration 30 nM)
Procedure, shortened: as §1

Sequence | PBM binding z-score [1] | PBM binding z-score [2] | PBM binding z-score [3] | PBM binding z-score [4] | PBM binding z-score [5] | PBM binding z-score [6] | PBM binding z-score [7] | PBM binding z-score [8] | PBM binding z-score [9] | PBM binding z-score [10]
TCTTGTAGATCCATAGAGGTTAAGAAAGTGCGCT | 0.485 | 3.32 | -0.138 | 1.43 | 0.453 | 1.16 | -0.272 | 1.18 | 2.32 | 1.65
GCTAGTTAGTCAGTAAAAGGTCACACACCGGTCG | 3.12 | 4.12 | 4.46 | 3.91 | 0.32 | 4.56 | 3.96 | 5.48 | 3.89 | 5.04
TCATATAGGTAAAAGGGGAAAGTCGGTGTGGTAA | 1.2 | 0.984 | 0.33 | 1.32 | 0.445 | 3.75 | 6.27 | 6.98 | 6.37 | 7.9
CGAACTAGGTCATCCAGGATAGTGAATACATTGA | 4.33 | 2.51 | 0.425 | 2.22 | -0.0288 | 4.87 | 7.49 | 6.2 | 3.48 | 5.72
CGAACGAGGGCATGATTTGATAGCAAATGCCGAT | 0.047 | -0.148 | -0.301 | -0.0288 | -0.66 | 0.783 | 0.992 | 0.441 | 0.141 | 0.0789
CGAAATAGGTCAAGGACAGTGAATCTCCGCACGC | 5.6 | 4.09 | 0.715 | 3 | 0.676 | 5.27 | 7.22 | 6.58 | 4.2 | 6.39
AATACAGGGTCATCGGAGGCCAGAGTACGCACAG | 7.32 | 6.52 | 2.37 | 4.98 | 1.28 | 6.1 | 6.72 | 6.12 | 2.64 | 4.8
CCTTATGGGTCACTGACAGGTTATAGCATTTGGA | 3.95 | 3.45 | 0.192 | 2.96 | -0.062 | 4.93 | 5.81 | 5.11 | 2.32 | 4.08
GCATATAGGTCATACAAGGTGAAAGTCCGATTGT | 6.4 | 5.8 | 2.37 | 4.27 | 0.913 | 5.75 | 7.36 | 6.55 | 4.09 | 6.05
TCTATTAGTTGAGTAGGGCAACCGAAACAGCGGA | 0.117 | -0.0688 | -0.201 | 0.0431 | 0.0555 | 0.964 | 0.351 | 1.65 | 3.14 | 2.23
GCGACTGGGGCAAAGCAGGTTACCCTAAGGTTGG | 0.366 | 0.0738 | -0.555 | 0.116 | -0.841 | 1.56 | 1.08 | 1.52 | -0.381 | 0.659
CATACAGGGTCAACTAGGCCAGAGTAGGGACGGC | 6.88 | 4.92 | 0.472 | 4.1 | 0.96 | 5.82 | 6.43 | 5.91 | 2.49 | 4.66
TCTACTAGGTCAGTTGGTCAGCTAACGAGCTGCC | 1.67 | 1.12 | -0.0574 | 0.857 | 1.06 | 2.61 | 4.64 | 4.2 | 3.87 | 4.08
ATCCCTAGGTAAAAGTTCAGTGAATCCCGAGGAT | 0.811 | 1.11 | 0.954 | 0.838 | 0.347 | 2.71 | 3.92 | 4.85 | 3.04 | 4.55
CATACTGGGCCACGAAAGGTCATTGATTCAGTGA | 3.98 | 5.28 | 5.21 | 4.44 | 0.817 | 4.52 | 4.46 | 4.67 | 1.9 | 3.84
CCGACTGGGGCAAAGGTTACCATCCTCAGTACGA | 1.66 | 1.25 | -0.21 | 1.79 | -0.941 | 5.49 | 10.9 | 9.37 | 8.35 | 10.1
ATCTCTAGGTAACAAAGTTCAGTGAATGCCGAAC | 0.948 | 1.9 | 2.1 | 1.27 | 0.958 | 2.12 | 2.01 | 3.09 | 1.01 | 2.42
CGTCCAAGGTCAAAGGTCAGTGGAGAGATGACGG | 8.17 | 6.91 | 3.66 | 6.84 | 2.07 | 7.16 | 10.7 | 9.05 | 8.08 | 9.59
CCTACTGGGGCAAAGGTTACCATACTCAGTACGA | 1.74 | 1.84 | 0.187 | 2.41 | -0.355 | 6.15 | 12.1 | 10 | 12.4 | 12.2
TGAATGAGGCTATAAGATCAGGGAACGTTGCAAA | -0.518 | -0.611 | -0.669 | -0.726 | -0.998 | -0.176 | 0.387 | 0.203 | 0.0907 | -0.0194
CCTACTGGGCCATTCAGAGGTCATTTATCATATG | 2.65 | 4.36 | 8.31 | 4.14 | 1.15 | 3.75 | 2.29 | 2.85 | 0.841 | 1.78
AGTCAAAGTTCAGGACGAGGTAAGGTAAAGCACG | 4.31 | 3.87 | 1.46 | 1.95 | 0.293 | 3.46 | 4.39 | 5.12 | 2.13 | 4.27
CCTCCAAGGTCAGCAGGTCAGTGAAAGCGACGTG | 5.51 | 3.58 | 0.385 | 2.93 | 0.111 | 4.67 | 4.14 | 4.24 | 1.49 | 2.93
TAGCCTAGGTCATTAAGGGGCCAGTATAGAAAGC | 3.58 | 3.35 | 0.285 | 2.67 | 0.552 | 3.21 | 1.75 | 2.07 | 0.301 | 1.11

Sequence | PBM binding z-score [1] | PBM binding z-score [2] | PBM binding z-score [3] | PBM binding z-score [4] | PBM binding z-score [5] | PBM binding z-score [6] | PBM binding z-score [7] | PBM binding z-score [8] | PBM binding z-score [9] | PBM binding z-score [10]
CAGCCTAAGTCAGGGCCAGTATAGGAGGAACGTT | -0.194 | -0.51 | -0.309 | -0.69 | -1.28 | -0.483 | 0.0918 | -0.709 | -0.0751 | -0.475
ATACCAAGGTGATCGTGATGTCGTTGATACTAAC | 0.333 | 0.0372 | 0.013 | 0.116 | -0.0295 | 0.0573 | 0.279 | 0.281 | 0.217 | 0.0356
ACTAGCAGGCCAAGGGTCACTCACGATTAGTCCG | 2.5 | 2.67 | 0.186 | 2.74 | -0.177 | 4.69 | 7.31 | 6.69 | 5.72 | 6.89
GCTGCTAGGTCACCTGATGGTCAGCTAAAGCTCG | 3.25 | 2.4 | -0.338 | 1.66 | -0.22 | 3.22 | 2.21 | 2.86 | 0.569 | 1.95
ATCGAAAGGTGGTGAGGTGAGTATACAGAAAGGC | 0.483 | 0.31 | 0.284 | 0.389 | 0.161 | 0.744 | 0.668 | 0.261 | 0.347 | 0.438
GGAACGAGGGCATTCGAGGTGATAGCATGGCGAT | 1.32 | 3.38 | -0.432 | 0.556 | -0.578 | 2 | 1.28 | 0.75 | 0.0745 | 0.494
ATCGAGAGGTCGTGAGGTGAGTATACAGAAAGGC | 3.73 | 2.94 | 0.117 | 2.25 | 0.0713 | 4.03 | 2.75 | 2.74 | 0.76 | 1.91
AGTCAAAGTTCACTAGCTAACGTAAGATTCAGCT | 4.87 | 4.82 | 2.93 | 3.04 | 1.11 | 3.91 | 5.29 | 5.49 | 2.82 | 4.54
ATATCTAGGTTATCGGGTCATTCAGTTTGCGCAT | 3.27 | 3.47 | 2.2 | 3.33 | 1.83 | 4.98 | 6.91 | 6.17 | 4.2 | 6.24
CCTCGGAGAACAACAGGAGGTCAGAGCTGCCAGA | 0.847 | 1.87 | 1.86 | 1.46 | -0.303 | 1.82 | 0.213 | -0.135 | -1.02 | -0.29
AGTCACAGTTCAGGACGAGGTAACGTAAAGCACG | 1.01 | 0.828 | 0.0856 | 0.666 | -0.159 | 1.35 | 1.15 | 0.998 | 0.403 | 0.623
CGTCCAAGGTCATAGGAGGTAAGTGAAGACAGAT | 7.22 | 5.32 | 0.86 | 3.76 | 0.57 | 5.49 | 4.65 | 4.94 | 1.76 | 3.49
CGTCCAAGGTCAATGCTAGGTCAGTGACAGCATT | 6.74 | 5.78 | 2.73 | 4.19 | 1.14 | 5.31 | 4.11 | 4.64 | 1.38 | 3.44
GGACCGAGGGCAAAGTTGATAGCATCTGTCGACG | 1.12 | 0.801 | -0.42 | 0.811 | -0.953 | 2.74 | 3.41 | 4.82 | 2.42 | 4.42
CCTAGTTGGTCAAGGCCACACACGCTATAGGTAC | 0.421 | 0.312 | 0.477 | 0.547 | 0.294 | 0.252 | 0.917 | 0.608 | -0.0145 | 0.142
ACTATTAGTTGACATAGGGCAACCGATACGACGC | 0.176 | 0.333 | 0.152 | 0.7 | 0.719 | 0.537 | 1.45 | 0.934 | 0.646 | 1
GCGACTGGGGCAAAGCAGGATACCATAAGGTTGG | 0.421 | -0.82 | -0.556 | -0.347 | -0.952 | 0.75 | 1.31 | 1.03 | -0.094 | 0.712
CATTACGGGTCACGAGGTTATAGCACGACGAGCG | 7.14 | 6.04 | 2.06 | 4.56 | 1 | 6.33 | 8.49 | 7.3 | 4.45 | 6.59
AGTCAAAGTTCAGGACGAGCTAACGTAAAGCACG | 3.87 | 3.76 | 0.971 | 1.55 | 0.0911 | 3.08 | 4.04 | 4.89 | 2.01 | 4.19
CCAGACCGGTGAAAGGTAACTCAGTCTGGTACGC | -0.0585 | 0.0819 | -0.526 | 0.182 | -0.601 | 2.13 | 2.61 | 4.02 | 1.71 | 3.56
TCTTGTAGATCAGCAAGTTAAGAAAGCTGGCCAA | -0.13 | -0.113 | -0.739 | -0.0484 | -0.743 | 0.316 | -0.599 | 1.24 | 2.5 | 1.78
TCTTGTAGATCAATAGAGGTCAAGAAAGTGCGCT | 3.34 | 5.24 | 3.98 | 4.27 | 1.1 | 4.19 | 1.36 | 3.32 | 3.08 | 3.18
CGTCAAAGTTCAAGGTAACGAAACAGAAAGCAGC | 6.35 | 5.77 | 2.25 | 3.3 | 0.914 | 4.7 | 4.6 | 5.48 | 2.22 | 4.42
CCGAATAGGTTATGGGGCATTCAGGCAACGGTGA | 0.575 | 0.686 | -0.0267 | 1.02 | -0.297 | 2.16 | 1.97 | 3.14 | 0.896 | 2.04
